aSyn 5UTR act = Activators via SNCA 5'UTR binding, MLPCN; 300,000 tested, 7.1% active; AID 1814; activity score, % (tested at 7.5 µM), hits read low; alpha-synuclein 5'UTR reporter, activators screen; in the data active = activity score below about -60%
Numbers stand for hits; - = inactive. Not all results are given here.

SMILES | aSyn 5UTR act
CC(=O)c1ccc(-c2nnc(CCC(=O)N3CCCC(C(=O)CC(C)C)C3)o2)s1 (configuration not stated) | -157.2
Cc1cc(Cl)ccc1OCCCC(=O)N1CCCCC1 | -101
CCc1ccc(-c2nc(CSCC(=O)NC3CC3)c(C)o2)cc1 | -
Cc1ccc(OCCCCCN2CCOCC2)c(Cl)c1 | -73.7
CCOC(=O)c1cnc(-n2nc(C)cc2C)nc1NNc1ncc(-c2ccccc2)cn1 | -
COc1cccc(-c2nc3ccc([N+](=O)[O-])cc3o2)c1 | -120
c1ccc(-c2nnc(-c3ccccn3)nn2)nc1 | -122
CC1Oc2ccccc2C=C1/C=C1/SC(N2CCOCC2)=NC1=O (configuration not stated) | -108
O=C1/C(=C\c2cccs2)Sc2ccc3ccccc3c21 | -165
Cc1cc(C(=O)N/N=C/c2ccccc2)c(C)o1 | -69.9
Cc1ccc2nc(CSc3nc(C)cc(C)c3C#N)[nH]c2c1 | -70
COc1ccccc1CC(=O)Nc1nc(-c2ccc(F)c(F)c2)cs1 | -83
Cc1ccc(SCC(=O)Nc2cccc(-c3nnc(-c4ccco4)o3)c2)cc1 | -144
S=C(N/N=C/c1ccc2c(c1)OCO2)NC1CC2CCC1C2 (configuration not stated) | -128.0
CN(C)CC(C(=O)c1ccccc1)c1ccccc1 (configuration not stated) | -170.8
O=C1CC(c2cc(Br)ccc2F)c2cc3c(cc2N1)CCC3 (configuration not stated) | -
Cc1ccc(CN2C(=O)/C(=C\c3ccc(C(=O)NCc4cccnc4)cc3)Oc3ccccc32)cc1 | -
CCN(CC)c1cc(C)c2cc(NC(=O)c3cccs3)ccc2n1 | -65
COc1ccccc1-c1nnc2sc(-c3ccc(N(C)C)cc3)nn12 | -
CCCC1=Nc2cc(C(=O)NCCCOCC)ccc2Sc2ccccc21 | -
COc1cccc(OCc2cc(C(=O)N(C)CCOc3ccc(C)cc3)no2)c1 | -133.0
Brc1ccc(C2=Nn3c(nnc3-c3n[nH]c4c3CCC4)SC2)cc1 | -
O=C(Nc1nc2ccccc2s1)c1c(F)cccc1Cl | -86
CCN=C1S/C(=C\c2ccc(-c3cccc(C(=O)O)c3)o2)C(=O)N1CC | -69
CCn1ccc(C(=O)Nc2ccccc2Cl)n1 | -96.1
SMILES | aSyn 5UTR act
CC(/C=N/NC(=O)c1cccs1)=C\c1ccco1 | -176
Nc1ccc2c(c1)Cc1cc([N+](=O)[O-])ccc1-2 | -79.4
O=C1C(Cl)=C(Nc2cccc(O)c2)C(=O)N1Cc1ccccc1 | -69
COc1ccc(-c2nc3c4ccccc4ccn3c2CN2CCOCC2)cc1OC | -94.7
O=C1/C(=C/c2ccco2)CCC1C1CCCC1 (configuration not stated) | -66
Cc1cc(C)c(S(C)(=O)=O)c(S(=O)(=O)c2ccc(Cl)cc2)n1 | -86.9
CCC(C)c1ccc(OCc2ccc(C(=O)O)o2)cc1 (configuration not stated) | -86.0
O=C(/C=C/c1ccco1)Nc1ccc(C(=O)N2CCOCC2)cc1 | -75
O=C(Cc1cccs1)NCc1cccc(Cl)c1 | -88
Cc1ccc(OCCOc2ccc(Br)cc2)c([N+](=O)[O-])n1 | -182
O=C(NCCNc1ccccc1[N+](=O)[O-])c1cc(F)c(F)cc1Cl | -93
Cc1c(C(=O)NCC2CCCO2)oc2ccc(Br)cc12 (configuration not stated) | -81.7
CCCCNC(=O)CCC(=O)Nc1ccc2nc(N3CCC(C)CC3)cc(C)c2c1 | -69
O=c1[nH]c(COc2ccccc2)nc2ccccc12 | -70
Cc1cccc(C)c1OCC(O)CN(Cc1ccccc1O)C1CCCCC1 (configuration not stated) | -
Cc1cc(C)n2nc(-c3ccc(Br)cc3)cc2n1 | -122
O=C(CCl)NN1C(=O)NC(c2ccccc2)(c2ccccc2)C1=O | -86
Cc1ccc(C)c(NC(=O)Nc2ccc3c(c2)OCO3)c1 | -73
N/C(=N\OC(=O)c1ccc(F)cc1)c1cccc([N+](=O)[O-])c1 | -109.7
COc1cc(/C=C(/C#N)c2nc3ccccc3[nH]2)ccc1OC(=O)c1ccco1 | -114
O=C(Nc1nc2ccccc2s1)c1cc2c(s1)-c1ccccc1OC2 | -177
O=S(=O)(/C=C/c1ccccc1)Oc1ccccc1 | -80
O=c1c(C=Nc2cccc(C(F)(F)F)c2)c[nH]n1-c1cccc(Cl)n1 | -65
COc1ccc(Cl)cc1C(=O)Nc1ccc2c(c1)OCO2 | -129.9
Cc1ccc2nc(/C(C#N)=C/c3ccc(O)c(O)c3)[nH]c2c1 | -222
SMILES | aSyn 5UTR act
Oc1c(-c2cc(-c3ccco3)[nH]n2)ccc2ccccc12 | -170
Cc1ccc(-c2cc(C(=O)NCc3cccnc3)no2)cc1 | -90
CCOc1ccc(NC(=O)C(c2ccccn2)N(C(=O)CCl)c2ccc(F)cc2)cc1 (configuration not stated) | -71
CCOC(=O)c1cn(CC)c2c(ccc3ccccc32)c1=O | -90
CCOC(=O)c1ccc(NC(=O)C2C3CCCCC32)cc1 (configuration not stated) | -184.5
S=c1[nH]nc(Cn2c(-c3ccccn3)nc3ccccc32)n1-c1ccc2c(c1)OCCO2 | -75
Cc1nn2c(N)c(-c3ccccc3)cnc2c1-c1ccc(Cl)cc1 | -193.5
O=C(Nc1c(Cl)cccc1Cl)c1ccc(-c2ccccc2)cc1 | -66
CC(C)=NNc1nc(-c2ccccc2)cs1 | -182
O=C(O)CCSc1ncnc2sc(-c3ccccc3)cc12 | -
CCCCN1CCc2c1nc1ccc(Br)cc1c2N | -65
Cc1nnc(NC(=O)c2csc3c2CCC(C)C3)s1 (configuration not stated) | -100
N#C/C(C(=O)Oc1ccccc1)=C1\C=CC=CN1 | -80
Nn1c(SCc2c(F)cccc2F)nnc1-c1ccccn1 | -159
[O-]/[N+](=C\C=C\c1ccccc1)c1ccccc1 | -182
COc1ccccc1-c1nnc(NC(C)=O)s1 | -91
O=C1C2C3C=CC(C3)C2C(=O)N1/N=C/c1ccc(-c2ccccc2[N+](=O)[O-])o1 (configuration not stated) | -77
COc1cc(C(=O)Nc2ccc3c(c2)CCN3C(C)=O)cc(OC)c1OC | -
CCc1ccn2cc(-c3cc(-c4ccccc4)no3)nc2c1 | -
COc1cccc(C(=O)Nc2nc3c(c(=O)[nH]2)CCCC3)c1 | -97
COc1cccc(OCc2cc(/C=N/Nc3ccc(C(=O)O)cc3)ccc2OC)c1 | -92
N#C/C(=C\c1cn(Cc2ccccc2)c2ccccc12)C(=O)NCc1ccco1 | -
O=C(N/N=C/c1ccccc1Cl)c1[nH]c2ccc(Br)cc2c1-c1ccccc1 | -
Cc1c(NC(=S)NC(=O)Cc2ccccc2)cccc1C(=O)O | -79
S=C(Nc1ccc(Cl)cc1Cl)NC1CCCCC1 | -126.7
SMILES | aSyn 5UTR act
Cc1ccc(N=C2C(=S)N(c3ccc(C)cc3)C(=N)N2/N=C/c2ccc(Cl)cc2)cc1 | -155.6
Cc1nc(NC(=O)c2ccccc2)sc1Cc1ccc2c(c1)OCO2 | -69
C=C(C)COc1ccc(-c2[nH]ncc2-c2ccc(Br)cc2)c(O)c1 | -
Cc1ccc2nc(SC(C)C(=O)N3CCCCC3)[nH]c2c1 (configuration not stated) | -81.0
COc1cc(C=O)ccc1OCc1ccccc1Br | -202
Cc1[nH]c2ccccc2c1C(=O)/C=C/c1ccccc1Cl | -453
Cc1ccc(NC(=O)c2ccc3nc[nH]c3c2)nc1 | -96
CCC(C)[C@H](NC(=O)[C@@H]1Cc2ccccc2CN1)C(=O)Nc1ccc2c(c1)OCO2 (some centres not stated) | -101
Cc1cc(C)c(S(=O)(=O)Nc2ccc3c4c(cccc24)CC3)c(C)c1 | -
CCCCCCc1ccc(-c2ncc(N)cn2)cc1 | -67.7
CSCCNC(=O)c1ccc2nc(C3CCCCC3)oc2c1 | -66.5
COc1cc(/C=N/NC(=S)NC2CC3CC2C2C=CCC32)ccc1O (configuration not stated) | -116

Screening results (PubChem)
